The list is not random: actives were taken first. Their share in the collection is about 8%.
KB-3-1 cytotox: qHTS assay for MDR1-selective chemotherapeutics: Primary screen using the parental adenocarcinoma cell KB-3-1; KB-3-1 viability, CellTiter-Glo ATP luminescence, 72 h; Potency, µM (series often up to 46.1 µM), usual class: cytotoxic; actives 1.4% (n = 400,000); AID 1347075, 2019; further: on the % scale 0 is the no-effect control and ±100 the full control effect; nearly all actives have a fitted effect of over 60% in size
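Cytotoxicity measured as CellTiter-Glo luminescence after 72 h at 37 C. Compound titrations were pinned onto drug-naive KB-3-1 parental adenocarcinoma cells grown in DMEM with 10% FBS, and normalized data fitted to concentration-response curves.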
MCF10A rerep: A quantitative high throughput screen for small molecules that induce DNA re-replication in MCF 10a normal breast cells; MCF 10A DNA re-replication, Hoechst nuclear intensity, 48 h; Potency, µM (titrated, usually from 46.1 µM), for the others: top-dose activity, positive = re-replication, hits mostly activators; actives 2.9% (n = 350,000); AID 624296, 2012; further: % of control where 0% means no effect; nearly all actives have a fitted effect of over 50% in size
HT1080 IDH1KD tx: qHTS for induction of synthetic lethality in tumor cells producing 2HG: qHTS for the HT-1080-IDH1KD cell line; Potency, µM (doses to about 46.1 µM), without a hit: at the top dose activity, negative = toxicity, hits mostly cytotoxic; HT-1080 IDH1 knockdown viability, ATP luminescence, 48 h; actives 2% (n = 360,000); AID 686971, 2013;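 further: 0% = DMSO wells and -100% = cell-free medium wells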
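% activity derives from luminescence (CellTiter-Glo), normalised to DMSO and no-cell wells. HT-1080-IDH1KD cells, 750/well, had 48 h compound exposure at 37 °C.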
HT1080-NT tox: qHTS for induction of synthetic lethality in tumor cells producing 2HG: qHTS for the HT-1080-NT fibrosarcoma cell line. HT-1080-NT fibrosarcoma viability, CellTiter-Glo ATP luminescence, 48 h. Potency, µM (top dose mostly 46.1 µM), for inactives: at the top dose activity, negative = less viability, most hits filed as cytotoxic. actives 1.6% (n = 360,000). AID 686970, 2013;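 further: NT is the 2HG producing partner of a matched IDH1 knockdown line; 0% = DMSO-treated cells and -100% = media-only wells without cells; nearly all actives have a fitted effect of over 55% in size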
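Compounds were tested in concentration-response format on HT-1080-NT cells for 48 hours at 37 degrees C. Cell viability came from CellTiter-Glo luminescence; curves were classified by r2, response magnitude and activity.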
KB-V1 MDR tox: qHTS assay for MDR1-selective chemotherapeutics: Primary screen using the drug-selected MDR subline cells KB-V1 | KB-V1 MDR cells viability, CellTiter-Glo, 72 h | Potency, µM (series often up to 46.1 µM), actives largely listed as cytotoxic | actives 3.4% (n = 400,000) | AID 1347076, 2019; further: on the % scale 0 is the no-effect control and ±100 the full control effect; nearly all actives have a fitted effect of over 60% in size
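In this primary screen, KB-V1 cells overexpressing P-gp are incubated with library compounds (lowest to highest concentration) for 72 h at 37 degrees C before a luminescent ATP viability read.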
SW480 rerep: A quantitative high throughput screen for small molecules that induce DNA re-replication in SW480 colon adenocarcinoma cells. SW480 DNA re-replication, Hoechst DNA content imaging, 48 h. Potency, µM (top dose mostly 46.1 µM), without a hit: top-dose re-replication activation, hits mostly activators. actives 1.8% (n = 340,000). AID 624297, 2012; further: % of control where 0% means no effect; nearly all actives have a fitted effect of over 55% in size
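Image-based read-out: total Hoechst fluorescence of nuclei (405 nm excitation, 500-530 nm emission), with hits raising the fraction of high-intensity nuclei. SW480 colon cells incubated 48 hr with compounds at 37 C.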
* = called active by the depositor; i = inactive; ? = inconclusive; nt = not tested or not shown; ! = not confirmed by another sample. The call rests on the fitted dose curve; in most records, active means well fitted curve in the direction sought with a large enough effect; inconclusive means small, poorly fitted or top-dose-only effect, or another doubt; inactive means no such curve, though single readings can be large; an effect the other way counts as inactive or inconclusive. Potency means the concentration at half of the fitted maximal effect.

SMILES	KB-3-1 cytotox	MCF10A rerep	HT1080 IDH1KD tx	HT1080-NT tox	KB-V1 MDR tox	SW480 rerep
c1ccc(-c2noc(C34CC5CC(CC(C5)C3)C4)n2)cc1	i	12µM*	1%	0%	i	-2%
C=C(C)[C@@H]1CC=C(CN2CCC(N3CCC(C(=O)N4CCCC4)CC3)CC2)CC1	?	?	21µM*	18µM*	?	?
COc1ccc(C(=O)NC(=C(Cl)Cl)S(=O)(=O)c2ccc(C)cc2)cc1	?	10µM*	?	?	?	13µM*
C=Cc1ccc(Cn2nc(-c3ccc(C)cc3)ccc2=O)cc1	i	?	-18%	-22%	i	16µM*
O=C(N/N=C\c1ccc(Sc2ccccn2)o1)c1cccc(Br)c1	i	?	2%	-11%	23µM*	6%
COc1ccccc1C(=O)Nc1ccc2c(c1)OCCO2	i	18%	-9%	-18%	i	-3%
CCn1ccc2cc(S(=O)(=O)N3CCCN(C(=O)Nc4ccccc4C(F)(F)F)CC3)ccc21	i	nt	nt	nt	?	nt
CCn1c(CCl)nc2cc(S(=O)(=O)N3CCOCC3)ccc21	?	?	-13%	2%	i	15µM*
CN(C)S(=O)(=O)c1ccc2c(c1)c(=O)c(C(=O)N1CCN(c3cccc(Cl)c3)CC1)cn2C	i	nt	nt	nt	i	nt
NC(=S)Nc1cc2ccccc2c2ccccc12	i	2%	-24%	-3%	i	-3%
Cc1ccc(S(=O)(=O)/N=C2\C=C(NS(=O)(=O)c3ccccc3)C(=O)c3ccccc32)cc1	i	?	?	?	i	99%
CC(C)n1cc(NC(=O)c2cc(-c3ccccc3)on2)cn1	?	3.7µM*	8.2µM*	16µM*	4.1µM*	5.2µM*
C=CCN(CC=C)Cc1cc(=O)oc2cc(C)c(Cl)cc12	i	nt	3%	10%	i	nt
COc1ccc(C(=O)NCCn2cc(SCC(=O)Nc3ccc4c(c3)OCCO4)c3ccccc32)cc1	?	nt	nt	nt	i	nt
c1ccc(CCNc2nc(-c3ccncc3)nc3ccccc23)cc1	?	?	4.1µM*	?	15µM*	21µM*
O=C(CSCc1ccccc1)N1CCN(c2ccc(F)cc2)CC1	i	26µM*	-3%	-29%	?	1%
Oc1cccc(C(O)CNCc2ccc(-c3ccccc3)cc2)c1 (stereo not given)	?	16µM*	21µM*	16µM*	?	?
O=C(O)CN1C(=O)/C(=C/c2ccc(N3CCCCC3)o2)SC1=S	i	-2%	-1%	-11%	i	-4%
CCOC(=O)C1=C(N)Oc2cc(O)ccc2C1c1ccc([N+](=O)[O-])cc1 (stereo not given)	i	?	?	?	i	10%
CC(C)(C)NC(=O)CSc1nc2ccc(NC(=O)CSc3nnnn3Cc3ccccc3)cc2s1	i	15%	16µM*	-5%	i	-3%
CCCc1nc2oc3c(NCCCN(C)C)ncnc3c2c2c1CCCC2	i	15µM*	?	-24%	?	?
Fc1ccc(-n2cc(-c3ccccc3)c3c(=S)nc[nH]c32)cc1	18µM*	-1%	?	-29%	i	-1%
COCCCNC(=O)CCCn1c(SCC(=O)c2ccc(Br)cc2)nc2c(sc3ccccc32)c1=O	i	nt	nt	nt	i	nt
Cc1nnc(NC(=O)C2CC(=O)N(Cc3ccccc3)C2)s1 (stereo not given)	i	8%	5%	?	i	-1%
Cc1onc(-c2ccccc2)c1CNC(=O)C1COc2ccccc2O1 (stereo not given)	i	-22%	5%	-4%	?	-46%
SMILES	KB-3-1 cytotox	MCF10A rerep	HT1080 IDH1KD tx	HT1080-NT tox	KB-V1 MDR tox	SW480 rerep
CC(C)C(=O)NC(=S)Nc1ccc(S(=O)(=O)Nc2ccccc2)cc1	i	?	15%	1%	23µM*	?
CCCCCCCCCNC(=O)[C@H](NC(=O)COc1ccccc1)[C@@H]1NC(C(=O)OC)C(C)(C)S1 (stereo not given in full)	i	6.5µM*	-8%	-5%	i	-35%
COc1ccc(S[C@@H](CCN2CC[C@H](NC(=O)OCc3ccccc3)CCC2=O)c2ccccc2)cc1	13µM*!	?	?	?	?	?
Cc1ccc(OCC(=O)N/N=C/c2cccc3cccnc23)cc1	i	0%	?	-22%	i	?
CCN1CCN(CCNC(=O)c2ccc(/C=C3/Sc4ccccc4N(Cc4ccccc4C)C3=O)cc2)CC1	?	18µM*	21µM*	15µM*	i	7.3µM*
COc1ccc(C(=O)c2cn(Cc3ccccc3F)c3cc4c(cc3c2=O)OCO4)cc1	i	nt	nt	nt	i	nt
c1ccc(-c2sc3ccccc3c2-c2ccc(OCCN3CCCC3)cc2)cc1	?	1%	-11%	?	?	4.6µM*
CCN(CC(=O)Nc1ccccc1OC)C(=O)CSCC(=O)Nc1ccc(OC)cc1	i	-5%	?	18µM*	?	-4%
C/C(=N\NC(=O)CC#N)c1ccc(Oc2ccccc2)cc1	i	?	-9%	-9%	i	?
COc1ccc(N2CCN(C(=O)c3ccc(CS(=O)(=O)c4ccccc4C)o3)CC2)cc1	i	12%	?	-23%	?	9%
Cc1cc(O)c(-c2cc(C(=O)Nc3ccc(S(=O)(=O)N4CCOCC4)cc3)[nH]n2)cc1C	?	?	10µM*	14µM*	?	?
CCN(Cc1ccc(C#CCCO)cc1)CC1CCCN(CCc2cccc(F)c2)C1 (stereo not given)	i	-1%	-21%	-23%	i	1%
O=C(NCc1ccccc1)Nc1nnc(-c2ccncc2)s1	i	nt	nt	nt	i	nt

Screens deposited in PubChem by National Center for Advancing Translational Sciences (NCATS).
